Rows were chosen to be rich in hits. Some 0.86% of all compounds tested hit in one or more screens of this group.
TAR Tat displ = HIV-1 TAR-Tat binding disruption | z-score (no concentration beside the values) | HIV-1 TAR RNA, Tat peptide displacement FRET; hits give high values | hit rate 0.6% among 100,000; active means z-score of 3 or more in at least 2 runs
CDC25B-CDK2 inh = human CDC25B-CDK2/CyclinA binding inhibition. z-score (no concentration beside the values). P30305+P24941. HTRF CDC25B-CDK2/CyclinA binding, anti-His/anti-Flag; hits give high values. hit rate 0.72% among 94,000. AID 1259370; in the data active means z-score above about 3.2
Starred values were filed as active, the others as inactive; / = no result shown.

SMILES	TAR Tat displ	CDC25B-CDK2 inh
CC1C(=O)Nc2ccc(S(=O)(=O)N3CCCC3)cc2NC1=O (configuration not stated)	1.34	-1.1
Cn1cc(-c2cc3n(n2)CCCN3C(=O)CCC(=O)N2CCC(C(N)=O)CC2)c2ccccc21	1	/
CCN(CC)Cc1ccc(O)c2ncccc12	1.32	13.1*
Cn1cnc2c(=O)oc3ccc(S(=O)(=O)Nc4ccc5c(c4)OCO5)cc3c21	1.96	/
Cc1cc(C)cc(NS(=O)(=O)c2ccc(N3CCCC3=O)cc2)c1	0.57	/
CCC(CC)C(=O)Nc1c2c(nn1-c1ccc(Cl)cc1)CS(=O)(=O)C2	2	/
Cc1cc2nc(CSc3ccc(N)cc3)c(=O)[nH]c2cc1C	18.9*	/
O=C(Cn1cnc(S(=O)(=O)N2CCCCC2)c1)Nc1nccs1	-0.67	/
CC1CCCN(CCNc2cc(N(C)C)c3noc4c3c2C(=O)c2ccccc2-4)C1 (configuration not stated)	9.33*	-2.08
O=C(NCc1cccc(Cl)c1)c1sc(=S)n2c1[nH]c(=O)c1ccccc12	2.85	/
COc1cccc(C=Nc2ccccc2SCCC#N)c1O	/	6.92*
COc1ccc(Cl)cc1NC(=O)NC(C)c1c(-n2cccc2)sc(C)c1C (configuration not stated)	-0.46	-9.4
O=C(CN1C(=O)CCc2cc(Br)ccc21)Nc1ccccn1	2.64	/
Cc1ccc(NC(=O)Nc2nc3ccc(S(C)(=O)=O)cc3s2)cc1Cl	0.24	-0.5
Cc1nc2c(C)cccn2c(=O)c1Cc1nnc(SCC(=O)Nc2ccc(C(C)C)cc2)n1C	-0.62	-0.42
Cc1c2c(=O)n(-c3ccccc3)[nH]c2cc(=O)n1Cc1cccnc1	1.2	1.97
COc1ccc(NC(=O)CSc2nc(-c3cccs3)nc3cc(=O)[nH]n23)cc1	14.4*	/
Cc1ssc(=S)c1-c1ccccc1	/	5.7*
COc1cc2c(cc1OC)CC(=O)OC2	/	2.8
CCc1ccc2ncc(S(=O)(=O)c3ccccc3)c(N3CCCC3)c2c1	-2.49	9.11*
CS(=O)(=O)c1ncc(Cl)c(C(=O)N(Cc2cccs2)C2CCS(=O)(=O)C2)n1 (configuration not stated)	3.43	-0.85
Cc1ccc2c(c1)-c1cc(C)nn1C(c1cccc(O)c1O)N2 (configuration not stated)	18.8*	1.81
O=c1cc(-c2ccccc2)nc2nc(-c3ccco3)[nH]n12	6.53*	-0.39
N#Cc1c(SCC(=O)Nc2cccc(F)c2)nc2c(c1-c1ccco1)CCCC2	/	-1.72
O=C(NCCCN1CCCC1)C(=O)c1c[nH]c2ccccc12	/	-1.85
SMILES	TAR Tat displ	CDC25B-CDK2 inh
O=c1cc(CSc2nc3ccccc3[nH]2)nc2sc(-c3cccs3)nn12	0.82	0.61
OCCCc1nc2n(n1)C(c1ccccc1Cl)C=C(c1ccc(F)cc1)N2 (configuration not stated)	-0.19	-0.64
CCn1cnc2cc(NCc3nc4ccccc4n3C)ccc21	-0.54	2.55
COc1ccc(N2CSC3=C(C#N)C(c4c(OC)ccc5ccccc45)CC(=O)N3C2)cc1 (configuration not stated)	-2.05	6.43*
C[C@@H]1O[C@@H](OC[C@H]2O[C@@H](Oc3c(-c4ccc(O)c(O)c4)oc4cc(O)cc(O)c4c3=O)[C@H](O)[C@@H](O)[C@@H]2O)[C@H](O)[C@H](O)[C@H]1O	10.7*	/
COc1ccc(S(=O)(=O)c2cnc3cc(OC)c(OC)cc3c2N2CCCCC2)cc1	1.58	-2.03
Cc1cc(-c2ccc(=O)[nH]n2)cc(S(=O)(=O)N2CCC(Cc3ccccc3)CC2)c1C	8.82*	/
CCCOC(=O)COc1ccc2c(=O)c(-c3ccc(OC)c(OC)c3)c(C(F)(F)F)oc2c1	0.19	-1.2
CN1CCN(S(=O)(=O)c2cc(Br)cc3c2N(C(=O)C2CC2)CC3)CC1	/	-1.07
CCC1=Nc2cc(C(=O)NC(C)CC)ccc2Sc2ccccc21 (configuration not stated)	-0.04	2.37
Cn1c(SCC(=O)Nc2ccc3[nH]c(=O)[nH]c3c2)nnc1-c1ccccc1	0.78	-0.17
O=C(c1ccccc1)N1c2ncnn2C2(CCCCC2)[C@@H]2CCCC[C@@H]21	2.79	-1.4
C#CCn1c(CCCCC)nc2ccccc21	1.12	0.47
Nc1ccc(-c2nc3c(Cl)c(N)ccc3[nH]2)cc1	3.7*	-7.51
CC1CCCC(NC(=O)C2(C)Cn3c(cc4occc43)C(=O)N2CC2CCCO2)C1C (configuration not stated)	6.77*	/
CC(Cc1ccco1)NS(=O)(=O)c1ccc(-c2ccc(=O)[nH]n2)s1 (configuration not stated)	0.03	/
CN(CC(=O)NCCCN1CCc2ccccc2C1)c1nnc(N2CCCC2=O)s1	0.34	/
CC1CCCC(NC(=O)C2CCN(C(=O)N(C)C)CC2)C1C (configuration not stated)	1.06	/
Cc1ccc2c(c1)-c1cc(C)nn1C(c1cc(C)ccc1O)N2 (configuration not stated)	2.17	1.41
O=S(=O)(c1ccccc1)c1cnc2ccc(Cl)cc2c1N1CCCC1	0.16	-0.64
O=c1c2cccnc2[nH]c(=S)n1CCCN1CCOCC1	/	-0.74
O=C(CSc1ncn[nH]1)Nc1nccs1	1.06	-0.13
CCn1nc(-c2ccccn2)nc2c(=O)n(C)c(=O)nc1-2	-2.04	-2.32
O=C1c2ccccc2-c2onc3c(N4CCOCC4)cc(NCCN4CCCC4)c1c23	-4.99	-1.78
Cc1nc(-c2cccs2)c(CC(=O)Nc2ccc(N3CCCC3)cc2)s1	-0.42	11.6*
SMILES	TAR Tat displ	CDC25B-CDK2 inh
O=C1c2ccccc2-c2onc3c(N4CCOCC4)cc(Nc4cccc(F)c4)c1c23	0.23	0.54
O=c1[nH]c2ccc(NCc3ccccn3)cc2[nH]1	-6.53	12.8*
COc1cc(C2CC(=O)N3CN(c4ccc(C)cc4)CSC3=C2C#N)cc(Br)c1O (configuration not stated)	-0.6	1.68
Cc1cccnc1NC(=O)C1CC(=O)OC12CCCCC2 (configuration not stated)	1.18	13.7*
Oc1c(Cl)cc(Cl)cc1C=Nc1cccnc1	/	-0.54
CN(C)c1ccc(C2Nc3ccccc3NC3=C2C(=O)CC(c2cccs2)C3)cc1 (configuration not stated)	0.13	7.43*
Cc1ccc(S(=O)(=O)NCCc2sc(-c3ccc(Cl)cc3)nc2C)cc1	0.65	/
CCOc1ccc(C2c3c(-c4cc(C)ccc4O)n[nH]c3C(=O)N2CCOC)cc1OCC (configuration not stated)	1.38	-0.38
O=C(O)C1=CC(c2cc(F)ccc2F)n2ncnc2N1 (configuration not stated)	1.91	/
CCOC(=O)N1CCc2c(sc3c2C(=O)NC(c2ccc(O)c(OC)c2)N3)C1 (configuration not stated)	0.09	2.92
CC(C)NC(=O)c1sc(=S)n2c1[nH]c(=O)c1ccc(C(=O)NC(C)c3ccccc3)cc12 (configuration not stated)	0.68	/
COc1ccc(CC(=O)NN)cc1OC	/	-1.64
CCOc1cc(C2CC(=O)N3CN(c4ccc(C)cc4)CSC3=C2C#N)ccc1O (configuration not stated)	2.96	3.2*
Nc1cccc(/C=C/c2nc3ccc(N)cc3[nH]2)c1	2.04	11.8*
O=C(COC(=O)c1ccco1)c1ccc(Cl)cc1	/	-0.66
Nc1c(C(=O)Nc2ccccc2)sc2nc(N3CCCC3)c3c(c12)CCCC3	0.95	6.06
CCCN1CCN(c2nc(N3CCN(C)CC3)c3cnn(C)c3n2)CC1	-1.34	/
O=c1[nH]c2ccc(NCc3ccc(-c4ccc(F)cc4)o3)cc2[nH]1	-1.95	5.33*

Compound activity from PubChem.
